According to PubChem BioAssay AID1671202 (University of Kansas High Throughput Screening Laboratory, 2021):
Several values for one entry are separate records, joined by “and”; a condition that tells them apart may be missing. Identical values can stand only once. In all, about 190,000 compounds went through this assay and about 6,900 (3.6%) were called active. No stated cut-off is given here; in the data, active means inhibition above about 50%; inactive means the rest. Many of the other results were omitted from the sample, so actives are more common in it than they were.

biological target: Huntingtin (Homo sapiens) (UniProt P42858); assay: mutant huntingtin-calmodulin interaction inhibitors – biochemical, AlphaScreen, primary screen (AID 1671202); settings: AlphaScreen His-mHTT/GST-CaM binding, luminescence; at 15 µM, stronger effect = higher value;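 further: 0% = both proteins with DMSO and 100% = one protein alone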
Sequence (P42858 whole entry, looked up, stated change not applied): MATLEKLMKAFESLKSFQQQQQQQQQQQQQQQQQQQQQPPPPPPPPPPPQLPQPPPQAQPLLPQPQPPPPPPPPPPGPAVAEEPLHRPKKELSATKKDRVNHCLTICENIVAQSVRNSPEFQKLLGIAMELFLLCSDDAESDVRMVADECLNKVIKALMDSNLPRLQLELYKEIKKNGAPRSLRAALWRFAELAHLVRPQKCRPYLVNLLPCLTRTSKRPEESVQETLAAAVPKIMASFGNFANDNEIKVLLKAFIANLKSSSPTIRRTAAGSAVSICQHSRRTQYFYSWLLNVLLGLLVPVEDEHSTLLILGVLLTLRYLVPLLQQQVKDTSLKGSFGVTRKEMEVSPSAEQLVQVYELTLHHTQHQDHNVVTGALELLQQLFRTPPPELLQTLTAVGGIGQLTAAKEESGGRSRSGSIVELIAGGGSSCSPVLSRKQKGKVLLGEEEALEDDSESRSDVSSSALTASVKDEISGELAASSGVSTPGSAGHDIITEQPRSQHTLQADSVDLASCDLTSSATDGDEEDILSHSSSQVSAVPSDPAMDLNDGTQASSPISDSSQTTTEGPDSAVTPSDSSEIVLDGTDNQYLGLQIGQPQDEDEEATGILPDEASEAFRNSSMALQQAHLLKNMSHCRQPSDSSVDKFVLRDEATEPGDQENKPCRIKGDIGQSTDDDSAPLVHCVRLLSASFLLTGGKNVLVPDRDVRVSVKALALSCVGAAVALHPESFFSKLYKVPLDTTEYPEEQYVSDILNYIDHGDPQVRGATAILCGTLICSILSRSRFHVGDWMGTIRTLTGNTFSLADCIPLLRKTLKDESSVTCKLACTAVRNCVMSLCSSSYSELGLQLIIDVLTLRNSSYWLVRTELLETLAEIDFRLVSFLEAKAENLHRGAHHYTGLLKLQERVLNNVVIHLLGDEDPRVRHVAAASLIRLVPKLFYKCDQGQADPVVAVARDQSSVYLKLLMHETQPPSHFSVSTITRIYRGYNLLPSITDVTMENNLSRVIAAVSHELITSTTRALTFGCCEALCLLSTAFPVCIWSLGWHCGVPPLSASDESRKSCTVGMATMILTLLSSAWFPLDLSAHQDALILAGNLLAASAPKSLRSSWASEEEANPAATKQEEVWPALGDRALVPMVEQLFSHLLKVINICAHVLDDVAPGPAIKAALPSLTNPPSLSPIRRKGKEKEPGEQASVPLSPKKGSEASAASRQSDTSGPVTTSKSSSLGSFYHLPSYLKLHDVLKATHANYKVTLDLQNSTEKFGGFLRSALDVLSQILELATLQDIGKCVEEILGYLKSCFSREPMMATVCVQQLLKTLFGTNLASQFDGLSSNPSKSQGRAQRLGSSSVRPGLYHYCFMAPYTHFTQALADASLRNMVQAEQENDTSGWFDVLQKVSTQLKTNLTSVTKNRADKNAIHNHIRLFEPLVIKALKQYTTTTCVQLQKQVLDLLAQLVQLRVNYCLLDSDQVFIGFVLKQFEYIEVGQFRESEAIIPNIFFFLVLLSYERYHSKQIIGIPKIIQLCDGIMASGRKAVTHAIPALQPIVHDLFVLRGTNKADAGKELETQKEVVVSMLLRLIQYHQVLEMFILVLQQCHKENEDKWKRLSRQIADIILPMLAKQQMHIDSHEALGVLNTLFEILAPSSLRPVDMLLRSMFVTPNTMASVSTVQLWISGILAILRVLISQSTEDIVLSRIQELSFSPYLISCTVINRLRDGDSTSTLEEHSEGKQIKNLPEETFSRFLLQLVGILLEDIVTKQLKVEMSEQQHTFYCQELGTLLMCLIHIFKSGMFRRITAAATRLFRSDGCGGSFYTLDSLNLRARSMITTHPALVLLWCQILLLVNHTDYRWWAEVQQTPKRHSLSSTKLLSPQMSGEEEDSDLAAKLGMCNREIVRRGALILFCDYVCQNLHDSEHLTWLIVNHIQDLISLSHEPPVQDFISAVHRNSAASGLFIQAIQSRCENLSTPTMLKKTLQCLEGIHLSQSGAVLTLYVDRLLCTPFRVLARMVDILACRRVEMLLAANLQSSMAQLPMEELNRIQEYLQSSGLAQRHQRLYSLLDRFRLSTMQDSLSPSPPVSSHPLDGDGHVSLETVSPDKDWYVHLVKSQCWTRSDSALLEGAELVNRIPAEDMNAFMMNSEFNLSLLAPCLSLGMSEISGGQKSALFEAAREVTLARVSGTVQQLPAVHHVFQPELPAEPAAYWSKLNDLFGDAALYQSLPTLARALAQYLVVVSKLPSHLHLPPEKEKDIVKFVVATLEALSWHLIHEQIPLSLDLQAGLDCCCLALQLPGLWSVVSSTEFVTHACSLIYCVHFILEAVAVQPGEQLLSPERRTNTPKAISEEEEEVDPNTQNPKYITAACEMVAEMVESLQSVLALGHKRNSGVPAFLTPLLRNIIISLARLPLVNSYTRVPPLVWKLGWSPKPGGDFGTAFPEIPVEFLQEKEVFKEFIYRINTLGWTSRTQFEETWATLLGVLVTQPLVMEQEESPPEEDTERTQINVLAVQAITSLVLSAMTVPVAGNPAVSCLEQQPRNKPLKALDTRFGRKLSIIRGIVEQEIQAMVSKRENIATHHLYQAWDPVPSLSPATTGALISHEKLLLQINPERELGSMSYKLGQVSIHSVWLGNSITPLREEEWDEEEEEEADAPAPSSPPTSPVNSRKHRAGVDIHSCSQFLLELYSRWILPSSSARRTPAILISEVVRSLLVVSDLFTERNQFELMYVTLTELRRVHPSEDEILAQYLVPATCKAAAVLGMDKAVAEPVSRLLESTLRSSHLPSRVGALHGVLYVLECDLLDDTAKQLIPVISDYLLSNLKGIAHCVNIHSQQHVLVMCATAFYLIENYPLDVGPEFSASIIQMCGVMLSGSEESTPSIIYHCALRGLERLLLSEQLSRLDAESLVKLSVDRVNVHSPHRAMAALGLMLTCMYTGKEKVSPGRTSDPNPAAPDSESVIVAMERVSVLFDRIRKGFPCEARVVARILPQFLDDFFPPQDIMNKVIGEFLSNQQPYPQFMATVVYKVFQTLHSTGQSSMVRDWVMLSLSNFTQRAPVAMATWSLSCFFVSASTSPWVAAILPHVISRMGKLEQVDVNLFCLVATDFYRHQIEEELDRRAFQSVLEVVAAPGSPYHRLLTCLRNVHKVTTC

| SMILES | inhibition |
| --- | --- |
| CCCN1CCN(C(=O)c2cccc(C3CCCN(C(=O)NCC)C3)c2)CC1 (stereo unspecified) | 10.7% (inactive) |
| Cc1ccc(-c2cc3c(N4CCC(C(=O)NCc5cccnc5)CC4)nccn3n2)cc1C | 59.9% (active) |
| O[C@H]1CN(Cc2cccs2)[C@@H](c2ccc(Cl)cc2)C[C@@H]1n1cc(C2CC2)nn1 | 98.3% (active) |
| COc1cccc(C=C2Oc3c(ccc(O)c3CN3CCCCC3C)C2=O)c1OC (stereo unspecified) | 15.7% (inactive) |
| O=C(Nc1ccc(Cl)cc1)c1cc(S(=O)(=O)NCc2ccccc2)ccc1Cl | 13% (inactive) |
| CCCNC(=O)c1nn2c(c1Cl)NC(c1ccc(Cl)cc1)CC2C(F)(F)F (stereo unspecified) | 9% (inactive) |
| O=c1[nH]c2c(c(=O)[nH]1)C(c1cc([N+](=O)[O-])ccc1N1CCOCC1)O2 (stereo unspecified) | 3% (inactive) |
| O=C(Nc1ccc(N2CCOCC2)cc1)c1cccc(Br)c1 | -1.7% (inactive) |
| CCN(Cc1ccccc1)C(=O)c1sc2ccccc2c1Cl | -67.9% (inactive) |
| COc1cc(/C=C(\C#N)c2nc3ccccc3[nH]2)ccc1OCC#N | 12% (inactive) |
| COc1ccc(C2CC(C(F)(F)F)n3ncc(C(=O)Nc4cc(C)ccc4C)c3N2)cc1OC (stereo unspecified) | 27% (inactive) |
| Cc1ccc(C)c(C2CC(c3ccccc3Cl)=NN2C(=O)CN2CCOCC2)c1 (stereo unspecified) | 79.4% (active) |
| O=[N+]([O-])c1ccc(CN2CC(N3CC=CC3)CS2(=O)=O)cc1 (stereo unspecified) | -3% (inactive) |
| CCCn1c(C2CCN(C(=O)CCC3CCCC3)C2)nc2cccnc21 (stereo unspecified) | 19.8% (inactive) |
| COCCNC(=O)N1CCCC2(C1)Nc1ccccc1NC2=NCc1ccccc1 (stereo unspecified) | 97.7% (active) |
| O=C1NC(c2cccc([N+](=O)[O-])c2)C(=C(O)c2ccc(Br)cc2)C1=O (stereo unspecified) | 7.7% (inactive) |
| Cc1ccc(NC(=O)c2ccc(Cl)c(Cl)c2)nc1 | -13.9% (inactive) and -7% (inactive) |
| CC(=O)N1CCc2c(sc(NC(=O)c3cc(C)oc3C)c2C(N)=O)C1 | -3.5% (inactive) |
| O=C1/C(=C/c2ccc3c(c2)OCO3)CCC/C1=C\c1ccc2c(c1)OCO2 | 58% (active) |
| O=C(Cc1cccs1)Nc1nnc(C2CC(=O)N(c3ccc(Cl)cc3)C2)o1 (stereo unspecified) | 95.7% (active) |
| COc1ccc(-n2c3c(cc(C(=O)N4CCOCC4)c2=O)C(=O)CC(C)(C)C3)cc1 | -1% (inactive) |

| SMILES | inhibition |
| --- | --- |
| CCOC(=O)c1ccc(OCC2c3cc(OC)c(OC)cc3CCN2C(=O)c2ccccc2OC)cc1 (stereo unspecified) | 34.4% (inactive) |
| COc1cccc(OC)c1OCCOc1cccc(Cl)c1Cl | -101% (inactive) |
| Cc1ccsc1C1N(c2ccc(Cl)c(Cl)c2)C(=O)C2CCCN21 (stereo unspecified) | 96.1% (active) |
| O=C(NCc1ccccc1)c1ccccn1 | -4.7% (inactive) |
| COc1ccc(OCCCC(=O)Nc2ccccc2)cc1 | -9.6% (inactive) |
| O=C(NCc1ccco1)c1cc2nc(-c3ccc(Cl)cc3)cc(C(F)(F)F)n2n1 | -2% (inactive) |
| CCCN1CCn2cc(C(=O)N3CCN(c4cccc(OC)c4)CC3)nc2C1 | 4.51% (inactive) |
| CC1CCN(CCNC(=O)CN2C(=O)C3CCCN3C(=O)c3ccc(F)cc32)CC1 (stereo unspecified) | 1.11% (inactive) |
| CC(C)(C)NC(=O)N1CCC(CNS(=O)(=O)c2ccc(Br)s2)CC1 | -7.3% (inactive) |
| COc1ccc(/C=C2\N=C(c3cccc(Br)c3)OC2=O)cc1 | -5% (inactive) |
| c1cc(N2CCCCCC2)ncc1-c1noc(CN2CCCC2)n1 | 15.8% (inactive) |
| CC(=O)NC(c1ccccc1)c1ccc2cccnc2c1O (stereo unspecified) | 100% (active) |
| COc1ccc(NC(=O)N2CCCC2c2nc(-c3ccccc3C)no2)cc1 (stereo unspecified) | 7.96% (inactive) |
| O=C1NC(=O)/C(=C/c2ccc(-c3ccccc3[N+](=O)[O-])o2)S1 | 37% (inactive) |
| O=S(=O)(Nc1ccc(Cl)cc1F)c1c[nH]c2ncccc12 | 71.8% (active) |
| COc1ccc(-n2c(-c3cccc([N+](=O)[O-])c3)cn3c4c(=O)n(C)c(=O)n(C)c4nc23)cc1 | 4% (inactive) |
| CCOC(=O)CC1(NC(=O)N2CCn3cccc3C2Cc2ccccc2)CCCCC1 (stereo unspecified) | 46.3% (inactive) |
| COc1ccc(-c2cc3nc4c(c(=O)n3[nH]2)CN(C(=O)CSc2ccccc2)CC4)cc1 | 9.49% (inactive) |
| O=C(c1cccs1)N1CCN(C2=NN=C(c3ccccc3)CS2)CC1 | 86.5% (active) |
| N#C/C(=C\c1ccccc1F)c1nc(-c2cccc([N+](=O)[O-])c2)cs1 | 5.7% (inactive) |
| CNC(=O)c1c(NC(=O)c2ccc(Br)s2)sc(C)c1C | -10.4% (inactive) |

| SMILES | inhibition |
| --- | --- |
| O=C1NC(c2ccncc2)Nc2sc3c(c21)CCCC3 (stereo unspecified) | 16% (inactive) |
| CC(C(=O)Nc1ccc(Cl)c(C(F)(F)F)c1)N1C(=O)c2ccccc2C1=O (stereo unspecified) | 24% (inactive) |
| CCNC(=O)c1c(O)c2cccc3c2n(c1=O)CC3 | 0% (inactive) |
| CC(C)c1ccc(C2N3CC4(C)CN2CC(C)(C3)C4O)cc1 (stereo unspecified) | -5% (inactive) and 3.2% (inactive) |
| O=C(CSc1nc2[nH]ncc2c(=O)n1-c1ccccc1)NCc1cccc(Cl)c1 | 8% (inactive) |
| COc1ccc(C(=O)Nc2ccc(-n3nncc3-c3ccccc3)cc2)cc1 | 18% (inactive) |
| O=C(COc1ccc([N+](=O)[O-])cc1)c1ccc(O)cc1O | 2.4% (inactive) |
| COc1ccc(C2=NN3COc4ccc(Cl)cc4C3C2)cc1 (stereo unspecified) | 27% (inactive) |
| COc1ccc(C(=O)Oc2ccc3c(=O)c(Oc4ccccc4OC)coc3c2)cc1 | 0.8% (inactive) |
| COc1cc(C=C2C(=O)c3ccccc3C2=O)ccc1OCc1ccccc1 | 4% (inactive) |
| Clc1ccc2[nH]c3c(c2c1)CCCC3NCCOc1ccccc1 (stereo unspecified) | 100% (active) |
| CN1CCc2cc(C(CNC(=O)C(=O)NCc3ccccc3Cl)N(C)C)ccc21 (stereo unspecified) | 53.3% (active) |
| O=C(NCC(c1cccs1)N1CCOCC1)C(=O)Nc1ccon1 (stereo unspecified) | -10.7% (inactive) |
| COc1cc(C(=O)N2CCCC2)c([N+](=O)[O-])cc1OC | -4.1% (inactive) |
| Cc1ccccc1-n1cnc(C(=O)NCCC(C)C)n1 | -3% (inactive) |
| Cc1cccc(CN2Cc3cccc4c3[C@H](C=CC4)CC2=S)c1 | 3.5% (inactive) |
| CC(C)C(=O)N(C)CC(=O)N1N=C(c2ccccc2Cl)CC1c1ccc(F)cc1 (stereo unspecified) | 57% (active) |
| COc1ccc(-c2ncc3c(n2)CCN(C(=O)c2cccc(OC)c2)C3)cc1 | 11.1% (inactive) |
| CC(=O)Nc1cccnc1-c1ccc(C(=O)NCc2ccccc2)cc1 | -2.7% (inactive) |
